Records with an inconclusive call do not appear. Entries that show only a call come without a potency. The source made the active and inactive calls. Unless noted, calls follow the shape of the full dose curve.
Tests used:
[1] = qHTS assay to identify small molecule agonists of the peroxisome proliferator-activated receptor delta (PPARd) signaling pathway - cell viability counter screen (AID 743211; active = well fitted curve in the direction sought with a large enough effect in the repeat runs; an effect the other way counts as inactive or inconclusive; also: nearly all actives have a fitted effect of over 55% in size)
Procedure, shortened: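 PPARd-bla HEK293H cells (3000/well) were pre-incubated 5 h at 37 C, then exposed to compound for 17 h at 37 C. After 2 h with LiveBLAzer substrate, CellTiter-Glo was added to the same wells; luminescence read after 30 min at room temperature.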

[2] = qHTS assay to identify small molecule antagonists of the peroxisome proliferator-activated receptor delta (PPARd) signaling pathway - cell viability counter screen (AID 743213; active = well fitted curve in the direction sought with a large enough effect in the repeat runs; an effect the other way counts as inactive or inconclusive; also: nearly all actives have a fitted effect of over 50% in size)
Procedure, shortened: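 HEK293H cells with the PPARd UAS-bla reporter, co-treated 17 h at 37 C with compounds and L165041 (300 nM final), were lysed with CellTiter-Glo. Luminescence indicated viable cell content.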

[3] = biological target: Peroxisome proliferator-activated receptor delta (Homo sapiens) (UniProt Q03181); experiment: qHTS assay to identify small molecule antagonists of the peroxisome proliferator-activated receptor delta (PPARd) signaling pathway (AID 743215; active = well fitted inhibition curve with a large enough effect in the signal ratio in the repeat runs, not every such curve was filed as active; the % refers to the signal ratio;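 also: cells stimulated with agonist L165041 at 300 nM final during compound exposure; series mostly up to about 62 µM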)
Chain of Peroxisome proliferator-activated receptor delta (Homo sapiens) (Q03181 whole entry, looked up): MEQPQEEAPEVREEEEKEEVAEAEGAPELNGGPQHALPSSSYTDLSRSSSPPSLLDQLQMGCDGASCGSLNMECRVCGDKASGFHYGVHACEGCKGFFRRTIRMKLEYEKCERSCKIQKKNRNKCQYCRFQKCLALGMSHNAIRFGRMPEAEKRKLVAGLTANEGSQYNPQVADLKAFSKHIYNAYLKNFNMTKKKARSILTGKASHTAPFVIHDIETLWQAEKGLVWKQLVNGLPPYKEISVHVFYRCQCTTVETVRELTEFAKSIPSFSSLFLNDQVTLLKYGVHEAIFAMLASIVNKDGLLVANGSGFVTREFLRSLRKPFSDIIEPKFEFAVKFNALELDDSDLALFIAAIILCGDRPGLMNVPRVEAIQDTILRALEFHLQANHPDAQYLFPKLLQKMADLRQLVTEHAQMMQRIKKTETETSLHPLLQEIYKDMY
Procedure, shortened: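 Screen format: qHTS, antagonist mode. HEK293H PPARd-bla cells received compound and 300 nM L165041 (final), 17 h, 37 C. Beta-lactamase detected via FRET substrate fluorescence, 2 h, room temperature.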

[4] = qHTS assay to identify small molecule antagonists of the farnesoid-X-receptor (FXR) signaling pathway - cell viability counter screen (AID 743221; active = well fitted cell-killing curve with a large enough effect in the repeat runs, not every such curve was filed as active; also: nearly all actives have a fitted effect of over 50% in size)
Procedure, shortened: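 GeneBLAzer FXR-UAS-bla HEK 293T cells, compound plus chenodeoxycholic acid (50 uM final), 16 h at 37 C. CellTiter-Glo added to the same wells after the beta-lactamase read; luminescence read after 30 min at room temperature as viability.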

[5] = biological target: Vitamin D3 receptor (Homo sapiens) (UniProt P11473); experiment: qHTS assay to identify small molecule agonists of the vitamin D receptor (VDR) signaling pathway (AID 743222)
Chain of Vitamin D3 receptor (Homo sapiens) (P11473 whole entry, looked up): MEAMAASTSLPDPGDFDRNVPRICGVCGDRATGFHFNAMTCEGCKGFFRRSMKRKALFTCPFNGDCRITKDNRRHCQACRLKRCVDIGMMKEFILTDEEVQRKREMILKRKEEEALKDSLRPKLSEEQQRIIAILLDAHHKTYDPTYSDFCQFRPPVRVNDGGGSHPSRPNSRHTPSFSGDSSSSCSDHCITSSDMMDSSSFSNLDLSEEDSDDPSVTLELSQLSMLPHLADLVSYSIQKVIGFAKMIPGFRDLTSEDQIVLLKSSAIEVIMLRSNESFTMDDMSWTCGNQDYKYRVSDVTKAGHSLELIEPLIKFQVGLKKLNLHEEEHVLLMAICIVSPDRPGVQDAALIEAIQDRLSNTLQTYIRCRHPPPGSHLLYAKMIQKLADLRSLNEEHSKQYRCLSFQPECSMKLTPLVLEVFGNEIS
Procedure, shortened: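 Using LiveBLAzer B/G FRET detection, agonism was scored in VDR-bla cells exposed overnight (16 h, 37C) to DMSO-dissolved compounds; substrate incubation was 2 h at room temperature.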

[6] = biological target: Vitamin D3 receptor (Homo sapiens) (UniProt P11473); experiment: qHTS assay to identify small molecule antagonists of the vitamin D receptor (VDR) signaling pathway (AID 743223; active = well fitted inhibition curve with a large enough effect in the signal ratio in the repeat runs, not every such curve was filed as active; the % refers to the signal ratio)
Procedure, shortened: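 VDR-bla cells were treated with compound plus 3 nM final 1alpha,25-dihydroxyvitamin D3 for 16 h at 37C. Beta-lactamase reporter read by B/G FRET substrate fluorescence after 2 h at room temperature. qHTS format.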

[7] = qHTS assay to identify small molecule agonists of the vitamin D receptor (VDR) signaling pathway - cell viability counter screen (AID 743224; active = well fitted curve in the direction sought with a large enough effect in the repeat runs; an effect the other way counts as inactive or inconclusive; also: series mostly up to about 63 µM; nearly all actives have a fitted effect of over 50% in size)
Procedure, shortened: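 Counter screen for cytotoxicity: VDR-bla cells at 2,000 cells/well, 16 h compound exposure, then CellTiter-Glo luminescence after the beta-lactamase measurement.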

[8] = qHTS assay to identify small molecule antagonists of the vitamin D receptor (VDR) signaling pathway - cell viability counter screen (AID 743225; active = well fitted curve in the direction sought with a large enough effect in the repeat runs; an effect the other way counts as inactive or inconclusive; also: nearly all actives have a fitted effect of over 50% in size)
Procedure, shortened: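 VDR-UAS-bla HEK 293T cells were plated and incubated 4 h at 37C, then dosed with compound plus 3 nM (final) 1-alpha,25-dihydroxyvitamin D3 for 16 h. After the 2 h beta-lactamase read, viability in the same wells was read as CellTiter-Glo luminescence after 30 min at room temperature.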

[9] = qHTS assay to identify small molecule agonists of the NFkB signaling pathway - cell viability counter screen (AID 1159515); also: series mostly up to about 61 µM; nearly all actives have a fitted effect of over 55% in size
Procedure, shortened: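 Counter screen run alongside the NFkB-bla agonist assay: ME-180 reporter cells exposed to compounds for 5 hr, then lysed with CellTiter-Glo in the same wells. Luminescence, read after 30 min, reflects viable cells.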

[10] = qHTS assay to identify small molecule agonists of the endoplasmic reticulum stress response signaling pathway (AID 1159516; active = well fitted activation curve with a large enough effect in the signal ratio in the repeat runs, not every such curve was filed as active; the % refers to the signal ratio)
Procedure, shortened: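 For this screen, HeLa cells stably carrying beta-lactamase under the ER stress response element received test compounds, positive controls or DMSO for 5 hr at 37 C; B/G FRET substrate was then added and dual-wavelength emission recorded.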

[11] = qHTS assay to identify small molecule agonists of the endoplasmic reticulum stress response signaling pathway - cell viability counter screen (AID 1159517)
Procedure, shortened: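 Cytotoxicity of test compounds toward ESRE-bla HeLa cells was assessed after 5 hr exposure. The luminescent CellTiter-Glo signal was measured 30 min after reagent addition.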

[12] = qHTS assay to identify small molecule antagonists of the retinoid-related orphan receptor gamma (ROR-gamma) signaling pathway - cell viability counter screen (AID 1159520; active = well fitted curve in the direction sought with a large enough effect in the repeat runs; an effect the other way counts as inactive or inconclusive; also: nearly all actives have a fitted effect of over 50% in size)
Procedure, shortened: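 Tet-on ROR gamma CHO cells (1,000/well) were plated 4 hr, given compounds in DMSO for 2 hr at 37 C, then induced with 1 uM final doxycycline for 16 hr. Viability was read as ATP by CellTiter-Glo luminescence after 30 min.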

[13] = biological target: Nuclear receptor ROR-gamma (Homo sapiens) (UniProt P51449); experiment: qHTS assay to identify small molecule antagonists of the retinoid-related orphan receptor gamma (ROR-gamma) signaling pathway (AID 1159521; active = well fitted curve in the direction sought with a large enough effect in the repeat runs; an effect the other way counts as inactive or inconclusive)
Procedure, shortened: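 Tet-on ROR-gamma CHO cells with ROR response element-luciferase reporter; compounds added 2 hr before 1 uM doxycycline induction, then 16 hr at 37 C. Antagonism scored as decreased ONE-Glo luminescence.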

[14] = qHTS assay to identify small molecule agonists of the AP-1 signaling pathway - cell viability counter screen (AID 1159525); also: nearly all actives have a fitted effect of over 55% in size
Procedure, shortened: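 Each titration point was normalised to DMSO and tetra n-octyl ammonium bromide controls. The read was Cell Titer Glo luminescence after 30 min at RT, following 5 h compound exposure of ME-180 AP-1-bla cells at 37 °C.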

[15] = qHTS assay to identify small molecule agonists of the AP-1 signaling pathway (AID 1159526); also: potency is read from the fitted curve at half-maximal effect
[16] = biological target: Retinoic acid receptor RXR-alpha (Homo sapiens) (UniProt P19793); experiment: qHTS assay to identify small molecule agonists of the RXR signaling pathway (AID 1159527); also: nearly all actives have a fitted effect of over 35% in size
Chain of Retinoic acid receptor RXR-alpha (Homo sapiens) (P19793 whole entry, looked up): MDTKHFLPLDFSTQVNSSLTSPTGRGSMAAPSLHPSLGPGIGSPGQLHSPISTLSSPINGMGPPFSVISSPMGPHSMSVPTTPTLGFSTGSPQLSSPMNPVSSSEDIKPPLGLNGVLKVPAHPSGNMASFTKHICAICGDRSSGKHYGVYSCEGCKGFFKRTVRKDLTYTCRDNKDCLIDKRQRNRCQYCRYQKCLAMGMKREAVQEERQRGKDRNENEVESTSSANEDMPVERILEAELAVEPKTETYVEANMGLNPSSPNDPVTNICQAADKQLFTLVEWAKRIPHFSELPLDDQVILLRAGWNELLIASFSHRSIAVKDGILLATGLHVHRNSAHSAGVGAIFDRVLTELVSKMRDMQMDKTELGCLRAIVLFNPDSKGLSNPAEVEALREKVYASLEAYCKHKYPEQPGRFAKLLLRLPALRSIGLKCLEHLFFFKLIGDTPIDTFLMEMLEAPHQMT
Procedure, shortened: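 GeneBLAzer RXR-alpha-UAS-bla HEK 293T cells in 2% charcoal-stripped FBS medium were exposed to compounds for 16 hr at 37 C in agonist mode. Beta-lactamase reporter read as 460/530 nm FRET ratio after 2 hr substrate loading.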

[17] = qHTS assay to identify small molecule agonists of the farnesoid-X-receptor (FXR) signaling pathway - cell viability counter screen (AID 743218; active = well fitted curve in the direction sought with a large enough effect in the repeat runs; an effect the other way counts as inactive or inconclusive; also: nearly all actives have a fitted effect of over 45% in size)
Procedure, shortened: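 Same-well cytotoxicity check on FXR-UAS-bla HEK 293T cells: 5 h attachment, 16 h compound at 37 C, CellTiter-Glo luminescence read at room temperature after 30 min.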

[18] = biological target: Peroxisome proliferator-activated receptor delta (Homo sapiens) (UniProt Q03181); experiment: qHTS assay to identify small molecule agonists of the peroxisome proliferator-activated receptor delta (PPARd) signaling pathway (AID 743212);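 also: HEK293H cells with PPARd UAS beta-lactamase reporter GeneBLAzer system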
Procedure, shortened: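 Beta-lactamase reporter read by fluorescence (LiveBLAzer B/G FRET, 2 h, room temperature). Test agents, in DMSO, incubated at 37 C with PPARd-bla HEK293H cells.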

[19] = biological target: Bile acid receptor (Homo sapiens) (UniProt Q96RI1); experiment: qHTS assay to identify small molecule agonists of the farnesoid-X-receptor (FXR) signaling pathway (AID 743220; active = well fitted activation curve with a large enough effect in the signal ratio in the repeat runs, not every such curve was filed as active; the % refers to the signal ratio)
Chain of Bile acid receptor (Homo sapiens) (Q96RI1 whole entry, looked up): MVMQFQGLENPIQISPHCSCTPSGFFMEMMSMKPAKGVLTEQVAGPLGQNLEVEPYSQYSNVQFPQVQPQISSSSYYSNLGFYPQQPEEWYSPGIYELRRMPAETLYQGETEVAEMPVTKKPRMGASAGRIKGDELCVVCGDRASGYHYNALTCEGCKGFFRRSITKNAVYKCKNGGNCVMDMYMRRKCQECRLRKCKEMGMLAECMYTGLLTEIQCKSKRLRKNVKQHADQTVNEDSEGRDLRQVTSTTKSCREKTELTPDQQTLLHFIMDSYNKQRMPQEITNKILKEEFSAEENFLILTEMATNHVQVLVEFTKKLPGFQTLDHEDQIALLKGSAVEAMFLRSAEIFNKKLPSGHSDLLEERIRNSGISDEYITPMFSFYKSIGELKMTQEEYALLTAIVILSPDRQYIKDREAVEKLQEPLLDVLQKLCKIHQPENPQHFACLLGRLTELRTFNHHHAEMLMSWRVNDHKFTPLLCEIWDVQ
Procedure, shortened: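 FXR-UAS-bla HEK 293T cells carrying a UAS-driven beta-lactamase reporter were plated for 5 h at 37C/5% CO2, then exposed to DMSO-dissolved Tox21 10K compounds for 16 h at 37C. A LiveBLAzer B/G FRET substrate was loaded for 2 h at room temperature before fluorescence reading.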

With `Nc1ccccc1C(=O)OCC(O)CO` (configuration not stated) the Potency [1] was “inactive”, the Potency [2] was “inactive” and the Potency [3] was “inactive”. For the same compound, the Potency [4] was “inactive”, the outcome [5] was “inactive” and the Potency [6] was “inactive”. For the same compound, the Potency [7] was “inactive”, the Potency [8] was “inactive” and the Potency [9] was “inactive”. For the same compound, the Potency [10] was “inactive”, the Potency [11] was “inactive” and the Potency [12] was “inactive”. For the same compound, the Potency [13] was “inactive”, the Potency [14] was “inactive” and the Potency [15] was “inactive”. The Potency [16] was “inactive”.

With `CCC1(C2=NCCN2)Cc2ccccc2O1` (configuration not stated) the Potency [1] was “inactive”, the Potency [2] was “inactive” and the Potency [17] was “inactive”. For the same compound, the Potency [4] was “inactive”, the Potency [6] was “inactive” and the Potency [7] was “inactive”. For the same compound, the Potency [8] was “inactive”, the Potency [9] was “inactive” and the Potency [10] was “inactive”. For the same compound, the Potency [11] was “inactive”, the Potency [12] was “inactive” and the Potency [13] was “inactive”. The Potency [14] was “inactive”, the Potency [15] was “inactive” and the Potency [16] was “inactive”.

For `CC(Cc1ccccc1)NCc1ccccc1Cl` (configuration not stated), the outcome [18] was “inactive”, the Potency [2] was “inactive” and the Potency [3] was “inactive”. For the same compound, the Potency [4] was “inactive”, the outcome [5] was “inactive” and the Potency [6] was “inactive”. For the same compound, the Potency [7] was “inactive”, the Potency [9] was “inactive” and the Potency [10] was “inactive”. The Potency [11] was “inactive”, the Potency [12] was “inactive” and the Potency [13] was “inactive”. For the same compound, the Potency [14] was “inactive”, the Potency [15] was 23.9 µM (active) and the Potency [16] was “inactive”.

In the case of `O=C=NC1CCCCC1`, the Potency [1] is reported as “inactive”, the Potency [3] is reported as “inactive” and the outcome [19] is reported as “inactive”. The Potency [4] was “inactive”, the outcome [5] was “inactive” and the Potency [6] was “inactive”. For the same compound, the Potency [7] was “inactive”, the Potency [8] was “inactive” and the Potency [9] was “inactive”. The Potency [10] was “inactive”, the Potency [11] was “inactive” and the Potency [12] was “inactive”. For the same compound, the Potency [13] was “inactive”, the Potency [14] was “inactive” and the Potency [15] was “inactive”. For the same compound, the Potency [16] was “inactive”.

Source: PubChem BioAssay (Tox21)
